Experimental data: PubChem BioAssay AID2732 (Emory University Molecular Libraries Screening Center, 2010)
The campaign covered roughly 220,000 compounds. About 8,200 (3.7%) were called active.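 Rule for the calls: active = compounds that reduced the stress-induced luciferase reporter signal by more than about 70% of percent inhibition (limit read from the data); inactive = the rest.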 Many of the other results were omitted from the sample, so actives are more common in it than they were.

Assay: inhibitors of CHOP promoter induction, primary screen, cell-based, unfolded protein response, luciferase reporter (AID 2732);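 note: 0% = tunicamycin plus vehicle and 100% = wells without tunicamycin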
Details: CHO-K1 CHOP-promoter luciferase, tunicamycin-induced, 15-18 h; at 10 µM; stronger effect = higher value

Structure (SMILES)	inhibition
C=C(C)C(=O)O[C@H]1C/C(C)=C\C(=O)/C=C(\C)[C@H](O)[C@@H]2OC(=O)C(=C)[C@@H]21	107% (active)
NNC(=O)c1ccc(COCC(F)(F)C(F)F)cc1	-2.57% (inactive)
Cc1cc(NC(=O)CN2CCCC(C)C2)n(-c2nc3ccccc3s2)n1 (stereo not given)	52.1% (inactive)
Cc1cc(C)cc(N(CC(=O)NCC2CCCO2)S(=O)(=O)c2c(C)noc2C)c1 (stereo not given)	23.4% (inactive)
COc1ccc(/C(C)=N/N2CCOCC2)c(O)c1	4.65% (inactive)
O=C(Oc1ccc(-c2nc(-c3ccccn3)no2)cc1)c1ccccc1	83.7% (active)
Cc1cc(Oc2ccc(Cl)cc2)nc(SCC(=O)c2ccccc2)n1	70.2% (active)
Nc1ccccc1C(=O)NC1CCCCNC1=O (stereo not given)	13.6% (inactive)
O=[N+]([O-])/C=C1\CCCCCN1	-14.7% (inactive)
O=C(Nc1ccc(F)c(Cl)c1)C1CCN(S(=O)(=O)c2cccnc2)CC1	24.3% (inactive)
COc1ccccc1-n1cn[nH]c1=S	11.5% (inactive)
Cc1nn(Cc2ccc(Cl)cc2)c(Cl)c1/C=N/NC(=O)c1cccnc1	-12.2% (inactive)
CC(CNS(=O)(=O)c1ccc(Br)cc1)CN(C)C (stereo not given)	1.82% (inactive)
CCOc1cc(/C=C(\C#N)c2nc(-c3cccs3)c(NC(C)=O)s2)ccc1O	-1.5% (inactive)
CCn1c(C(C)NC(=O)c2ccc(C)cc2)n[nH]c1=S (stereo not given)	25.9% (inactive)
Nc1nc(SCc2ccccc2Cl)n[nH]1	6.63% (inactive)
CC1=NN(C(=O)c2ccc(Br)cc2)C(O)(c2ccccc2)C1 (stereo not given)	16.6% (inactive)
Cc1ccc(-c2csc(-c3c[nH]c4ccccc34)n2)cc1	98.1% (active)
CCOC(=O)C(=O)C1C(=O)Nc2ccccc21 (stereo not given)	17.5% (inactive)
CCn1cc(C(=O)NCC2COc3ccccc3O2)c2cc(OC)c(OC)cc2c1=O (stereo not given)	19.1% (inactive)
Cc1nc(Nc2ccc3c(c2)OCCO3)c2nnn(Cc3ccccc3Cl)c2n1	69.6% (inactive)
CCNc1nc(NCC)nc(N/N=C/c2ccc(O)c(OC)c2)n1	-5.61% (inactive)
CC(C)c1nc(N2CCOCC2)c(C#N)c2c1COC(C)(C)C2	60.3% (inactive)

Structure (SMILES)	inhibition
COc1ccc(OC)c(C(=O)c2ccc(Cl)cc2)c1	9.86% (inactive)
COC(=O)CN1C(C)=Nc2ccc(Br)cc2C1c1ccccc1 (stereo not given)	-10.6% (inactive)
Cc1ccc(CSc2nnc(-c3cnccn3)n2C)cc1	-17.8% (inactive)
CCCc1ccc(C(=O)[C@@H]2[C@@H](C(C)=O)N3c4ccc(F)cc4C=C[C@@H]3[C@@]23C(=O)Nc2ccccc23)cc1	72.2% (active)
Cc1cc(C(=O)NNS(=O)(=O)c2ccccc2C(F)(F)F)nn1C(C)(C)C	14.2% (inactive)
COc1ccc(-c2cn3ccc(C)cc3n2)cc1	59.3% (inactive)
COc1ccc(/C=C2\SC(=N)N(c3ccc(F)cc3)C2=O)cc1	38.3% (inactive)
CCOC(=O)c1c(N)sc2c1CCCC2=O	4.68% (inactive)
CCCc1ccc(OCc2ccc(C(=O)N/N=C/c3cccc([N+](=O)[O-])c3)o2)c(OC)c1	85.8% (active)
Clc1ccc2nc(-c3ccccc3)nc(C(Cl)Cl)c2c1	75.6% (active)
C=CCN1CC(C)/C(=N\O)CC1C (stereo not given)	-23.6% (inactive)
CCOC(=O)COc1ccc([N+](=O)[O-])cc1	3.34% (inactive)
O=C(Nc1nnc(Cc2ccc(Cl)cc2)s1)c1ccncc1	2.85% (inactive)
COc1ccccc1P(=O)(c1ccccc1)c1ccccc1NC(C)=O (stereo not given)	10.1% (inactive)
COC(=O)c1cc(C)sc1NC(=O)CC1Nc2ccccc2NC1=O (stereo not given)	51.1% (inactive)
COc1c(C=O)c(CCN(C)C(=O)c2ccc(F)cc2)cc2c1OCO2	-10.2% (inactive)
CCCCNC(=O)OCCSCCS(=O)(=O)c1ccc(Cl)cc1	8.82% (inactive)
O=C(CNc1ccc(F)cc1F)NC(=O)NCc1ccco1	10.8% (inactive)
CCN1CCN(c2nc(Nc3cccc(F)c3)nc(N)c2[N+](=O)[O-])CC1	3.99% (inactive)
Cc1ccc(NC(=S)NC(=O)/C=C/c2ccc(Cl)cc2)cc1	17.9% (inactive)
O=C(CSc1nnc(SCc2ccc(F)cc2)s1)Nc1ccc(C(=O)O)cc1	-8.93% (inactive)
CCOc1ccc(NS(=O)(=O)c2ccc(C)c(C(N)=O)c2)cc1	16.6% (inactive)
C=CCSC(CC)(CC)C(N)=O	4.32% (inactive)

Structure (SMILES)	inhibition
Cc1ccc(-c2nnc(-c3ccc(NC(=O)c4cccs4)cc3)o2)cc1	89% (active)
O=C(Nc1ccc(Cl)cc1)OCc1cc(-c2ccccc2)on1	89.7% (active)
Cc1nn2c(NCCN(C)C)c3c(nc2c1-c1ccccc1)CCC3	-22% (inactive)
COc1ccccc1N(C)S(=O)(=O)c1ccc(C(=O)NC2CCCCCC2)cc1	19.2% (inactive)
NNC(=O)c1cccc(COCC(F)(F)C(F)F)c1	-3.75% (inactive)
FC(F)(F)c1ccnc(Oc2ccc(C3=NCCS3)cc2)c1	1.85% (inactive)
O=[N+]([O-])c1cccc(C2=NCCS2)c1	5.31% (inactive)
CN(c1ccc2nc3ccccc3c(=O)n2n1)C1CCCCC1	84.1% (active)
COc1ccc(C)cc1NC(=O)C(OC(=O)c1cccc(S(=O)(=O)N(C)c2ccccc2)c1)c1ccccc1 (stereo not given)	-0.27% (inactive)
CCOC(=O)c1c(NC(=O)CSc2nnc(CNc3ccc(C)cc3C)o2)sc(C)c1C	80.7% (active)
Cc1cnc(C(=O)OCC(=O)NCCCc2ccccc2)cn1	4.94% (inactive)
CCOC(=O)c1sc2nc(SC)nc(-c3ccccc3)c2c1N	-31.5% (inactive)
COc1ccc(/C=C/C(=O)Nc2ccc(C)cc2)cc1S(=O)(=O)N1CCOCC1	-1.01% (inactive)
COCCN(Cc1cc2cc3c(cc2nc1Cl)OCO3)C(=O)c1cccc(C)c1	27.4% (inactive)
O=C(c1ccccn1)c1ncc(C(F)(F)F)cc1Cl	23.4% (inactive)
CCN(CC)CCCN=Cc1c(O)n(-c2ccc(C)cc2)c(=O)c2ccccc12	6.14% (inactive)
Cc1[nH]nc(-c2ccc(OCc3cnn(-c4ccccc4)c3)cc2O)c1Oc1ccc(Cl)cc1	51.5% (inactive)
O=C1N=C(N2CCc3ccccc3C2)S/C1=C\c1ccc(O)cc1	-2.8% (inactive)
FC(F)(F)c1cccc(N/N=C/c2ccccc2)c1	69% (inactive)
Cn1nccc1NC(=O)CC(CC(=O)O)c1ccccc1 (stereo not given)	25.4% (inactive)
CCOC(=O)c1c(C)[nH]c2c1-c1ccccc1C(=O)C2=O	108% (active)
Cc1nc(CNS(=O)(=O)c2cc([N+](=O)[O-])ccc2C)cs1	24.2% (inactive)
CC1(C)CCSC(/C=C/c2ccccc2)=N1	-147% (inactive)

Structure (SMILES)	inhibition
CCc1ccc(Nc2ncc3c(n2)CC(c2ccco2)CC3=O)cc1 (stereo not given)	78.5% (active)
Cc1cc(-c2n[nH]c(=S)n2/N=C/C(Br)=C/c2ccccc2)n[nH]1	106% (active)
Cc1ccc(C(c2nnnn2CS(=O)(=O)c2ccc(C)cc2)N2CCC(C(N)=O)CC2)cc1 (stereo not given)	33.9% (inactive)
Cc1ccc(NC(=O)CN(C)Cc2ccc(F)cc2)c([N+](=O)[O-])c1	71.6% (active)
CCc1ccc(NC(=O)Cn2nc(C)c([N+](=O)[O-])c2C)cc1	14.9% (inactive)
CCn1c(=O)c(=O)n(CC)c2cc(S(=O)(=O)N3CCc4ccccc43)ccc21	35% (inactive)
CS(=O)(=O)N(CC(=O)Nc1ccc(Cl)c(Cl)c1)C1CCCCC1	99.8% (active)
CCn1nc(C)c(NC(=O)/C=C/c2ccc(OC)c(COc3ccc(Br)cc3)c2)c1C	86.6% (active)
CCN(CC)CCC(c1ccc2c(c1)OCO2)c1c(OC)cc(OC)c2c(-c3ccccc3)cc(=O)oc12 (stereo not given)	-37.9% (inactive)
O=C(COC(=O)c1ccc[nH]c1=O)Nc1ccc2c(c1)OC(F)(F)O2	-4.76% (inactive)
CN(c1ccc(OCC(=O)NC2=NCCS2)cc1)S(=O)(=O)c1ccc(F)cc1	-3.41% (inactive)
Cc1cccc(N=C2NC(=O)/C(=C/c3cn(C)c4ccccc34)S2)c1	14% (inactive)
CCCn1c(C(O)c2ccc(OCC)cc2)nc2ccccc21 (stereo not given)	19% (inactive)
CCCCC(CC)CNC(=O)CCCCn1c(=O)[nH]c2ccsc2c1=O (stereo not given)	10.3% (inactive)
CC(C)S(=O)(=O)c1csc(NC(=O)Nc2ccc(Cl)cc2)c1Cl	-24.8% (inactive)
O=C(Cc1csc(Nc2nc(=S)[nH]c3ccccc23)n1)NCCCN1CCN(c2cccc(Cl)c2)CC1	79.8% (active)
COc1ccccc1N(CC(=O)Nc1ccc(C(F)(F)F)cc1)S(C)(=O)=O	12.5% (inactive)
CCN1/C(=C/C(=S)Nc2ccccc2)Sc2ccccc21	-10.3% (inactive)
Cc1cccc(NC(=O)Nc2nnc(-c3ccccc3)o2)c1	-9.17% (inactive)
COc1ccc(NS(=O)(=O)c2ccc(NC(=O)C(C)(C(F)(F)F)C(F)(F)F)cc2)nn1	-4.95% (inactive)
CC(=O)Nc1ccc(NC(=O)c2sc3nc4c(c(-c5ccc(C)cc5)c3c2N)CCC4)cc1	78.3% (active)
